Our source for the INHIBITION values is ChEMBL document CHEMBL4513216, “Probing the Open Global Health Chemical Diversity Library for Multistage-Active Starting Points for Next-Generation Antimalarials” (ACS Infect Dis, 2020).

Structures are written as SMILES. Among all 68,000 compounds or so, about 2,700 (4%) showed an effect of 50% or more. This excerpt belongs to a sample that is enriched for strong results.

This test relates to Plasmodium berghei. The experiment in a line: Screen against P. berghei liver stage (PbLuc), transformed with Luciferase, at 2uM. Type of test: functional, HepG2. Conditions: tested at 2 uM.
`Cc1ccccc1-c1cc(NC(=O)NC2CC2)n(CCO)n1`: the INHIBITION is 57.75%. The value for `CCNC(=O)C(C)NC(=O)Nc1ccccc1SC(F)(F)F` (centres undefined) was -16.18%; that for `Nc1no[n+]([O-])c1C(=O)NCc1ccccn1` was -18.45%. As to `CCc1nn(C)c(Cl)c1CN(CCOC)Cc1cnn(C)c1`, the INHIBITION amounted to -0.41%. As for `CCCn1nc2c(cc1=O)CN(CC1CCCCO1)CC2` (centres undefined), the INHIBITION came to 28.72%. Regarding `CC(C)N(C)Cc1nnc2n1CCCN(c1cnccn1)C2`, the INHIBITION was found to be 20.01%.

As to `CCn1cc(-c2nn3c(C(F)(F)F)nnc3s2)cn1`, the INHIBITION was -21.49%. Turning to `Cc1nc(NCCC23CCCN2CCC3)cc(C2CCNCC2)n1`, the INHIBITION worked out at 50.61%. In the case of `CCS(=O)(=O)NCc1cc(Br)c(OC)c(OC)c1`, the INHIBITION stood at 68.69%.

Turning to `N[C@H]1CN(CCCOc2ccccc2)C[C@@H]1C1CC1`, the INHIBITION was found to be 18.64%.

Regarding `NC(=O)c1cc(C2CC2)nc2ccc(F)cc12`, the INHIBITION stood at -28.49%.

`COCCNCc1cc2ccc(C)c(C)c2[nH]c1=O`: the INHIBITION amounted to -21.9%. The value for `CCCn1nccc1NC(=O)CN1CCC[C@H]1CO` was 13.53%. In the case of `O=C1NCC(C(=O)Nc2ncc(Cc3cccc(F)c3)s2)N1` (centres undefined), the INHIBITION came out at 3.06%. The value for `COC[C@@]12CCO[C@@H]1CCN(C(=O)Cc1ccccc1C)C2` was 54.56%; that for `O=C(NCC1Cn2nnc(-c3ccoc3)c2CO1)c1ccc[nH]1` (centres undefined) was 12.21%; that for `O=C(NCCn1ccc(-c2ccncc2)n1)C1CC1` was -19.3%. Turning to `c1cnn(CC2CCCCN2Cc2noc(C3CC3)n2)c1` (centres undefined), the INHIBITION is -10.47%. The value for `Cc1ccc2oc(SCC(N)=O)nc2n1` was -30.1%; that for `CC(O)CN1CCN(Cc2coc(-c3ccccc3Cl)n2)CC1` (centres undefined) was -7.16%. As to `N#Cc1ccc(SCCOCCO)c(F)c1`, the INHIBITION is reported as 53.63%. As to `CN(Cc1cccnc1)CC1CCCN1c1cccnn1` (centres undefined), the INHIBITION is given as 33.31%.

In the case of `Cn1cc(C(=O)N2CC[C@@H]3[C@@H]2CCN3Cc2cccnc2)cn1`, the INHIBITION came out at -31.39%. Take `CN(C)S(=O)(=O)N1CCC(Oc2ccc(C#N)cn2)CC1`: the INHIBITION is 31.38%. For `CC(C)(C)c1cc(CNC(=O)c2cc(COc3ccccc3)[nH]n2)[nH]n1`, the INHIBITION was -103.13%. For `O[C@@H]1CCN(CC2CC2)[C@H]1Cc1ccccc1`, the INHIBITION was -17.26%.

Consider `Fc1ccc(C(CNc2ccncn2)N2CCCC2)cc1` (centres undefined), for which the INHIBITION is reported as 30.93%. With `Cc1cc(CN2CCC(C3Nc4ccccc4S(=O)(=O)N3)CC2)oc1C` (centres undefined), the INHIBITION amounted to 22.81%. As to `CCc1ncc(C(=O)NCCNC(=O)Cc2ccc(F)cc2)s1`, the INHIBITION worked out at 61.99%. In the case of `Clc1ccccc1-c1nnc(CNCCn2cccn2)o1`, the INHIBITION is 49.35%.

In the case of `O[C@H]1Cc2ccccc2[C@H]1Nc1ncccc1C(F)(F)F`, the INHIBITION is on record as -12.95%.

With `CCNc1cc2c(nn1)CCN(C(=O)C(C)c1c(C)noc1C)C2` (centres undefined), the INHIBITION is listed as -45.83%. Consider `COc1cc(C)c(CN2CCc3nc4ccsc4c(=O)n3CC2)cc1C`, for which the INHIBITION is listed as 36.56%.

As to `Cn1c(N)nnc1SCc1cc(Br)ccc1Cl`, the INHIBITION was determined as 55.36%. With `Cc1cccc(=O)n1CCC(=O)N1CC[C@](C)(O)[C@H](C)C1`, the INHIBITION was -4.52%. Consider `COc1cccc(CN2CCCC3(CCN(C(=O)c4ccco4)C3)C2)c1` (centres undefined), for which the INHIBITION is reported as 8.37%. Take `O=C(CCCc1nc(C2CC2)no1)N1CCCC(c2ccn[nH]2)C1` (centres undefined): the INHIBITION was 41.84%. Turning to `CCCN1CCC(c2nc3ccc(-c4ccccc4)cn3n2)CC1`, the INHIBITION was 13.16%. As to `O=C(NCCc1cc(N2CCOCC2)nc(NC2CC2)n1)C1CC1`, the INHIBITION is reported as 38.45%. `NC(=O)Cn1c(SCc2noc(-c3ccsc3)n2)nnc1C1CC1`: the INHIBITION is -2.44%. In the case of `Cc1cc(N2CCC3(CCC(=O)N(CCCO)C3)CC2)nc(N(C)C)n1`, the INHIBITION is listed as 57.75%.

On to `CN1CCN(Cc2ccc(-c3ccc(-c4ccn[nH]4)cc3)nc2)CC1`, for which the INHIBITION is given as -35.16%. For `Cc1c[nH]nc1C1CCN(S(=O)(=O)N(C)C)CC1`, the INHIBITION is 20.73%.

On to `O=C(C1CCC1)N1CCC2(CCCN2CC2CC2)CC1`, for which the INHIBITION is given as 55.66%. The value for `Cc1nn(C)c(C)c1CC(=O)N1CCC(N(C)c2cccnn2)CC1` was -48.87%; that for `Cc1ccc2[nH]c(-c3cn(C4CCNCC4)nn3)nc2c1C` was 68.42%.

As to `Cc1nc(C2CCCN(C(=O)c3ccoc3)C2)no1` (centres undefined), the INHIBITION is reported as -3.64%. The result for `CC(C)COC(C)C(=O)N1CCCC1` (centres undefined) reads 52.6%. `CC(C)c1nc(CN2CCN(C(C)c3nc(C4CC4)no3)CC2)no1` (centres undefined): the INHIBITION turned out to be -42.32%. In the case of `Cc1cnc(N2CCCC3(COCCN(c4ccc(C)nn4)C3)C2)nc1` (centres undefined), the INHIBITION is 20.21%. The result for `Cc1ncsc1CCC(=O)NC1CCN(c2ncccc2C#N)CC1` reads 51.81%; that for `Cc1nc(CNC(=O)NC(C)c2ccc3c(c2)OCCO3)cs1` (centres undefined), 21.69%.

`Cc1ccc(C(=O)N2C[C@H](NS(C)(=O)=O)[C@@H](C(C)C)C2)cc1F`: the INHIBITION is reported as -43.88%. `CC(C)[C@@H]1CN(C(=O)CN(C)Cc2ccccc2)C[C@H]1C(=O)O`: the INHIBITION turned out to be 35.46%.
